{"source": "PubChem BioAssay (NCATS)", "note": "Values joined by “and” are separate entries in the source; they are usually repeats but may differ in a detail not shown here. Identical values can stand only once. Results filed as inconclusive are left out. Active and inactive are the calls of the source. Calls follow the shape of the dose curve; as a rule, active = well fitted cell-killing curve with a large enough effect; inconclusive = small, poorly fitted or top-dose-only effect; inactive = flat fitted curve, though single readings scatter. % is scaled to controls: 0 for no effect and ±100 for the full control effect; potency is read from the fitted curve at half-maximal effect."}
{"assay": "Cellular viability qHTS for adrenocortical cancer (ACC) cell line SW-13 (AID 1963989); also: nearly all actives have a fitted effect of over 65% in size;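 as to activity (max response): cells grown in serum-free medium with ITS supplement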", "conditions": "SW-13 ACC cells viability, CellTiter-Glo, 48 h; activity (max response): hits give low values", "description": "PI: Naris Nilubol, MD Surgical Oncology Program, National Cancer Institute (NCI) National Institute of Health (NIH), Bethesda, Maryland Adrenocortical cancer (ACC) is a rare malignancy with poor survival outcomes and few treatment options. Currently, mitotane is the only FDA-approved therapy for ACC. Although adjuvant radiation therapy is rarely utilized, it has the potential to improve survival in select cases. Through a quantitative high-throughput drug screen (qHTS), we identified auranofin (AF), a thioredoxin reductase (TXNRD) inhibitor, as a promising candidate drug. This study aims to evaluate whether AF can enhance the efficacy of radiation therapy in the treatment of ACC. Two human ACC cell lines, SW-13 and NCI-H295R, were screened using the National Center for Advancing Translational Sciences (NCATS) Pharmaceutical Collection (NPC) and the Mechanism Interrogation PlatE (MIPE) library (~4,991 compounds). CellTiter-Glo (Cat # G7570, Promega, Madison, WI) was utilized to measure cell viability. Described herein are the results of the corresponding viability assay.\nPROTOCOL TABLE (as described by Inglese J, Shamu CE and Guy RK. 2007) SEQUENCE No. (e.g., 1, 2, 3, etc.); […] (e.g., Cells, Incubation, Reagent, etc.); VALUE; DESCRIPTION. 1; Cells; 5 uL; white, solid-bottom, 1536-well tissue-culture treated plates. 2; Time; overnight culture at 37C with 5% CO2. 3; Compounds and control; 23 nL; Kalypsis pin tool (Wako USA) equipped with a 1536-well pin head to transfer to the assay plates. 4; Time; 48 hours; 37C with 5% CO2. 5; Reagent; 4 uL; CellTiter-Glo luminescent substrate mix. 6; Time; 20 min at room temperature. 7; Detection; Luminescence; ViewLux plate reader NOTES (numbers refer to Sequence numbers above) 1. SW13 cells were harvested from a T175 flask and resuspended in ITS-supplemented DMEM serum-free medium at a concentration of 300 000 cells/mL. Then 5 uL of resuspended cells were dispensed into each well of white, solid-bottom, 1536-well tissue-culture-treated plates using a multidrop combi dispenser. The plates were covered with stainless steel gasket lids. 2-3. The plates were cultured overnight at 37C with 5% CO2. Twenty-three nL of compounds (eight selected concentrations from the NPC / MIPE) or positive control (10 mM stock of bortezomib) in DMSO was transferred to each well of the assay plate using a pin tool (Kalypsys, San Diego, CA, USA). The final concentration of the compounds in the 5 uL assay volume ranged from 0.5 nM to 46 uM. 4-6. After 48 hours of incubation at 37C and 5% CO2, 4 uL of CellTilter-Glo luminescent substrate mix (Promega, Madison, WI, USA) was added to each well. Then the plates were incubated for 20 minutes at room temperature. 7. After incubation, luminescence was measured using a ViewLux plate reader (PerkinElmer, Waltham, MA, USA) with a clear filter was used to measure the number of metabolically competent cells. To determine compound activity in the qHTS assay, the titration-response data for each sample was plotted and modeled by a four-parameter logistic fit yielding IC50 and efficacy (maximal response) values. […] REFERENCES: Inglese J, Shamu CE and Guy RK, Reporting data from high throughput screening of small molecule libraries, Nature Chemical Biology, 2007, 3(8): 438-441. doi.org/10.1038/nchembio0807-438."}
{"smiles": "COc1cc2nc(-c3ccc(N4CCN(C)CC4)cc3)nc(NCCN3CCOCC3)c2cc1OC", "Potency": "17.8 µM (active)"}
{"smiles": "C/C(=C(\\CCOP(=O)(O)O)SC(=O)c1ccccc1)N(C=O)Cc1cnc(C)nc1N", "activity (max response)": "11.3% (inactive)"}
{"smiles": "COCCc1ccc(OCC(O)CNC(C)C)cc1", "note": "(stereo not given)", "activity (max response)": "-3.54% (inactive)"}
{"smiles": "CC(C)Nc1cc(-c2c[nH]c(C(=O)N[C@H](CO)c3cccc(Cl)c3)c2)c(Cl)cn1", "Potency": "15.8 µM (active)"}
{"smiles": "O=C(O)CC(O)C(=O)O", "note": "(stereo not given)", "activity (max response)": "12.9% (inactive)"}
{"smiles": "CC(C(=O)O)c1ccc(/C=C2\\CCCCC2=O)cc1", "note": "(stereo not given)", "activity (max response)": "8.31% (inactive)"}
{"smiles": "C[C@@H]1C[C@H]2[C@@H]3C[C@H](F)C4=CC(=O)C=C[C@]4(C)[C@@]3(F)[C@@H](O)C[C@]2(C)[C@@]1(O)C(=O)CO", "activity (max response)": "-1.7% (inactive)"}
{"smiles": "COc1cc2c(NC3CCN(C4CCCCC4)CC3)nc(N3CCCN(C(C)C)CC3)nc2cc1OCCCN1CCCCC1", "Potency": "3.16 µM (active)"}
{"smiles": "CC(C)OC(=O)c1cc2c(OCC(O)CNC(C)(C)C)cccc2[nH]1", "note": "(stereo not given)", "activity (max response)": "-10.4% (inactive)"}
{"smiles": "CC(C)(O)c1ccccc1CC[C@@H](SCC1(CC(=O)O)CC1)c1cccc(/C=C/c2ccc3ccc(Cl)cc3n2)c1", "activity (max response)": "11.5% (inactive)"}
{"smiles": "C[C@]12CC[C@H](O)CC1=CC[C@@H]1[C@@H]2CC[C@]2(C)C(c3cccnc3)=CC[C@@H]12", "activity (max response)": "2.71% (inactive)"}
{"smiles": "Nc1cc(COc2c(Cl)cc(C[C@H](N)C(=O)O)cc2Cl)c2oc(-c3ccccc3)nc2c1", "activity (max response)": "4.08% (inactive)"}
{"smiles": "O=C(O)C1=CC(O)C(O)[C@H](O)C1", "note": "(stereo not given in full)", "activity (max response)": "-8.83% (inactive)"}
{"smiles": "CN(C)CCN(C)C(=O)c1ccc(NC(=O)Nc2ccc(-c3nc(N4CCOCC4)c4ccn(CC(F)(F)F)c4n3)cc2)cc1", "Potency": "0.708 µM (active)"}
{"smiles": "CCCCCCCCCCCCCCCCOCCCOP(=O)(O)COC(CO)Cn1ccc(N)nc1=O", "note": "(stereo not given)", "activity (max response)": "-4.49% (inactive)"}
{"smiles": "Cc1ncc([N+](=O)[O-])n1CC(O)CCl", "note": "(stereo not given)", "activity (max response)": "-4.94% (inactive)"}
{"smiles": "N#Cc1cccc(-c2c[nH]c3ncnc(N4CCOCC4)c23)c1", "activity (max response)": "9.94% (inactive)"}
{"smiles": "Cc1cn([C@H]2C=C[C@@H](CO)O2)c(=O)[nH]c1=O", "activity (max response)": "4.28% (inactive)"}
{"smiles": "CCC(C(=O)NC(=O)NC(C)=O)c1ccccc1", "note": "(stereo not given)", "activity (max response)": "-1.46% (inactive)"}
{"smiles": "CN1C(=O)N[C@H](Cc2c[nH]c3c(Cl)cccc23)C1=O", "activity (max response)": "-3.83% (inactive)"}
{"smiles": "Cc1c(O)cccc1C(=O)N[C@@H](CSc1ccccc1)[C@H](O)CN1C[C@H]2CCCC[C@H]2C[C@H]1C(=O)NC(C)(C)C", "Potency": "20.6 µM (active)"}
{"smiles": "CC(=O)Oc1ccc(C2(c3ccc(OC(C)=O)cc3)C(=O)Nc3ccccc32)cc1", "activity (max response)": "-6.19% (inactive)"}
{"smiles": "N#C/C(=C1\\SCC(c2ccccc2Cl)S1)n1ccnc1", "note": "(stereo not given)", "activity (max response)": "-13.5% (inactive)"}
{"smiles": "CCN[C@@H]1C[C@H](N)[C@@H](OC2OC(CN)=CCC2N)[C@H](O)[C@H]1O[C@H]1OC[C@](C)(O)[C@H](NC)[C@H]1O", "note": "(stereo not given in full)", "activity (max response)": "-2.24% (inactive)"}
{"smiles": "COC(=O)/C=C\\C(=O)OC", "activity (max response)": "9.62% (inactive)"}
{"smiles": "COc1cc(OC)c(NC(=O)Nc2cc(C)on2)cc1Cl", "activity (max response)": "-19.6% (inactive)"}
{"smiles": "CC(=O)CCC(=O)O", "activity (max response)": "9% (inactive)"}
{"smiles": "Cc1ccc(Nc2cc(N[C@@H]3CCCC[C@@H]3N)nnc2C(N)=O)nc1C", "activity (max response)": "-5.27% (inactive)"}
{"smiles": "NCc1ccc(S(N)(=O)=O)cc1", "activity (max response)": "-8.11% (inactive)"}
{"smiles": "NCCCCCC(=O)O", "activity (max response)": "12.2% (inactive) and -16.4% (inactive)"}
{"smiles": "Cc1cc2c(cc1S(N)(=O)=O)S(=O)(=O)CCC2", "activity (max response)": "12.2% (inactive)"}
{"smiles": "COc1ccc(C(=O)CC(=O)c2ccc(C(C)(C)C)cc2)cc1", "activity (max response)": "8.41% (inactive) and -10.7% (inactive)"}
{"smiles": "NS(=O)(=O)c1cc2c(cc1Cl)NC(C(Cl)Cl)NS2(=O)=O", "note": "(stereo not given)", "activity (max response)": "15.1% (inactive) and 11.4% (inactive)"}
{"smiles": "C=CC(=O)N[C@H]1CN(c2nc(Nc3cn(C)nc3OC)c3ncn(C)c3n2)C[C@@H]1F", "Potency": "0.199 µM (active)"}
{"smiles": "CC(C(O)c1ccc(O)cc1)N1CCC(Cc2ccccc2)CC1", "note": "(stereo not given)", "activity (max response)": "-9.39% (inactive)"}
{"smiles": "CCCCCCCC(=O)OCC(O)CO", "note": "(stereo not given)", "activity (max response)": "-7.07% (inactive)"}
{"smiles": "Nc1c2c(nc3ccccc13)CCCC2", "activity (max response)": "-1.99% (inactive) and -7.86% (inactive)"}
{"smiles": "O=C(Nc1cn[nH]c1-c1nc2ccc(CN3CCOCC3)cc2[nH]1)NC1CC1", "Potency": "3.16 µM (active)"}
{"smiles": "CCN(CC)C(=O)Nc1ccc(OCC(O)CNC(C)(C)C)c(C(C)=O)c1", "note": "(stereo not given)", "activity (max response)": "12% (inactive)"}
{"smiles": "CO/N=C(\\C(=O)O)c1csc(NC(=O)CCl)n1", "activity (max response)": "13% (inactive)"}
